Values of other authors in PubChem BioAssay AID977611.
In all, about 3,900 compounds went through this assay and about 3,900 (100%) were called active. No cut-off is given here; in the data, nearly all actives have Kd up to about 4200 µM. So high a share suggests a set chosen from earlier hits. Some of the results follow. Numbered stars: 1 amine (or outer) side, 2 acyl side, 3 side chain; on linkers, the order of the positions; unused ones are H or OH. *1 amine or outer side, *2 acyl side, *3 side chain or, on linkers, in order; H or OH if unused. Where a SMILES comes first, the peptide text is derived from it. Non-standard residues stand in square brackets, D forms with d. Square brackets hold non-standard residues; d marks the D form. Residues, ends and D or L forms follow the SMILES beside them. Peptide text beside a SMILES is read from it. [ ]: non-standard residue; d: D form. X3 = CCCCCC[C@](C)(N[C@@H](O)CN)[C@H](O)N([C@@H](CC(C)C)C(=O)[*:2])[*:1]; X1 = CCCC[C@@](C)(N[*:1])C(=O)[*:2]; Thr(P(OH)3+) = C[C@@H](O[P+](O)(O)O)[C@H](N)C(=O)O; Orn(CH(NH2)2) = NC(N)NCCC[C@H](N)C(=O)O; X4 = CCCCCC[C@](C)(N[*:1])C(=O)[*:2]; X2 = CCCC[C@](C)(N[*:1])C(=O)[*:2]

Experiment: PubChem AID 977611
Conditions: PDB protein-ligand complexes, literature Kd

## c1ccc(-c2nsc(N3CCCNCC3)n2)cc1
protein: INTEGRASE, PDB entry 4ah9
  Kd: 3500 µM (active)

## Cc1ccc(C(=O)N(CCCN)[C@@H](C2=C(Cc3ccccc3)C(O)c3ccc(Cl)cc3O2)C(C)C)cc1 (stereo not given in full)
protein: KINESIN-LIKE PROTEIN KIF11, PDB entry 4bxn
  Kd: 0.01 µM (active)

## O[C@@H](CC1c2ccccc2Sc2ccccc21)CN1CCCC1
protein: Renin, PDB entry 4gj8
  Kd: 500 µM (active)

## Cc1ncc2c(n1)N(C)C(=O)C(=N)C2
protein: Caspase-6, PDB entry 4n5d
  Kd: 607 µM (active)

## CC[C@H](C)[C@H](NC(=O)CNC(=O)[C@H](CCC(=O)O)NC(=O)CNC(=O)[C@H](CCC(=O)O)NC(=O)[C@H](CCC(=O)O)NC(=O)[C@H](CC(C)C)NC(=O)CNC(=O)[C@H](Cc1ccccc1)NC(=O)[C@H](Cc1c[nH]cn1)NC(=O)[C@H](Cc1ccc(O)cc1)NC(=O)[C@H](CC(=O)O)NC(=O)[C@@H](N)CC(C)C)C(=O)N[C@@H](CCCNC(N)N)C(=O)N[C@@H](CC(=O)O)C(=O)N[C@@H](CC(C)C)C(=O)N[C@@H](Cc1ccccc1)C(=O)N[C@H](C)CC(=O)O
protein: The human retinoblastoma tumor suppressor protein (pRb), PDB entry 1o9k
  Kd: 0.34 µM (active)

## CC[C@H](C)[C@H](NC(=O)[C@H](CC(C)C)NC(=O)[C@H](Cc1c[nH]cn1)NC(=O)[C@H](CC(=O)O)NC(=O)[C@H](CC(=O)O)NC(=O)[C@H](CCC(=O)O)NC(=O)[C@H](CC(=O)O)NC(=O)[C@@H](NC(=O)[C@H](CC(=O)O)NC(=O)[C@@H](N)CCC(=O)O)[C@@H](C)O[P+](O)(O)O)C(=O)N[C@@H](Cc1ccc(O)cc1)C(=O)N[C@@H](CC(C)C)C(=O)N[C@@H](CCC(=O)O)C(=O)N[C@@H](CCC(=O)O)C(=O)N[C@H](C(=O)N[C@@H](CC(C)C)C(=O)N[C@H](C(=O)N[C@@H](CCCNC(N)N)C(=O)N[C@H](C(=O)O)C(C)C)C(C)C)[C@@H](C)CC (H-ED[Thr(P(OH)3+)]DEDDHLIYLEEILV[Orn(CH(NH2)2)]V-OH)
protein: C-terminal domain of human RAP74, PDB entry 2k7l
  Kd: 0.7 µM (active)

## Nc1nc(-c2ccc(C(F)(F)F)cc2)cc(N2CCOCC2)n1
protein: Acetylcholine-binding protein AChBP, PDB entry 4qab
  Kd: 0.0002 µM (active)

## CC1CCN(c2cc(-c3ccc(C(F)(F)F)cc3)nc(N)n2)CC1
protein: Acetylcholine-binding protein AChBP, PDB entry 4qac
  Kd: 0.0004 µM (active)

## CCCCCC[C@](C)(NC(=O)[C@H](CC(=O)O)NC(=O)[C@H](CC(C)C)N[C@@H](O)[C@](C)(CCCCCC)N[C@@H](O)CN)C(=O)N[C@@H](CC(C)C)C(=O)N[C@@H](CC(=O)O)C(=O)N[C@@H](CC(C)C)C(=O)N[C@@H](C)C(=O)N[C@@H](CO)C(=O)O (H-[X3]D[X4]LDLAS-OH)
protein: 14-3-3 protein zeta/delta, PDB entry 4n84
  Kd: 0.51 µM (active)

## CCCC[C@@](C)(NC(=O)CNC(=O)[C@@H](N)CCC(N)=O)C(=O)N[C@@H](CC(C)C)C(=O)N[C@@H](CC(=O)O)C(=O)N[C@@](C)(CCCC)C(=O)N[C@@H](CC(C)C)C(=O)N[C@@H](CC(=O)O)C(=O)N[C@@H](CC(C)C)C(=O)N[C@@H](C)C(=O)N[C@@H](CO)C(=O)O (H-QG[X1]LD[X2]LDLAS-OH)
protein: 14-3-3 protein zeta/delta, PDB entry 4n7y
  Kd: 0.55 µM (active)

## c1ccc([C@@H]2Nc3ccccc3-c3nc4ccccc4n32)nc1
protein: Retinal rod rhodopsin-sensitive cGMP 3',5'-cyclic phosphodiesterase subunit delta, PDB entry 4jv8
  Kd: 1.42 µM (active)

## Cc1cc2nc3c(=O)[nH]c(=O)nc-3n(C[C@H](O)[C@H](O)[C@H](O)CO)c2cc1C
protein: putative protease fromBacteroides thetaiotaomicron (ppBat), PDB entry 4d1y
  Kd: 0.074 µM (active)

## O=C1N[C@@H](c2cccnc2)c2c(-c3ccccc3)n[nH]c21
protein: Gag protein, PDB entry 4j93
  Kd: 20 µM (active)

## O=C(O)CCc1ccc2c(c1)OCO2
protein: INTEGRASE, PDB entry 4ahr
  Kd: 6500 µM (active)
protein: Pantothenate synthetase (T2A, E77G mutation), PDB entry 4ef6
  Kd: 1200 µM (active)

## O=C(O)c1ccc2c(c1)OCO2
protein: Pantothenate synthetase (T2A, E77G mutation), PDB entry 4ddk
  Kd: 5100 µM (active)

## O=C1NC(=[N+]2CCCC2)Cc2ccccc21
protein: Caspase-6, PDB entry 4n7m
  Kd: 3.4 µM (active)

## O=C(Nc1ccc(OC(F)(F)F)cc1)N(Cc1cccc(-c2nccs2)c1)C1CC1
protein: High affinity nerve growth factor receptor TrkA, PDB entry 4pmp
  Kd: 0.4 µM (active)

## CCc1c(C(=O)Nc2cc(S(=O)(=O)N(CC)CC)ccc2O)[nH]c(C)c1C(C)=O
protein: Bromodomain-containing protein 4, BRD4(1), PDB entry 4lyw
  Kd: 237 µM (active)

## CCc1c(C(=O)NC)[nH]c(C)c1C(C)=O
protein: Bromodomain-containing protein 4, BRD4(1), PDB entry 4lzs
  Kd: 16 µM (active)

## CC[C@H](C)[C@H](NC(=O)[C@H](CCC(=O)O)NC(=O)[C@@H](NC(=O)[C@H](CC(=O)O)NC(=O)CNC(=O)[C@H](Cc1ccc(O[P+](O)(O)O)cc1)NC(=O)[C@H](CC(=O)O)NC(=O)[C@H](CCC(=O)O)NC(=O)[C@@H]1CCCN1C(=O)[C@H](Cc1ccc(O)cc1)NC(=O)[C@@H]1CCCN1C(=O)[C@H](CC(N)=O)NC(=O)[C@@H](N)Cc1ccc(O)cc1)[C@@H](C)CC)C(=O)NCC(=O)O (H-YNPYPED[X1]GDIEIG-OH)
protein: insulin receptor subunit beta, PDB entry 3bu6
  Kd: 1.3 µM (active)

## CC(C)C[C@H](NC(=O)[C@H](CCC(N)=O)NC(=O)CNC(=O)[C@H](CCC(N)=O)NC(=O)[C@@H]1CCCN1C(=O)[C@H](CC(C)C)NC(=O)[C@@H]1CCCN1C(=O)[C@H](CCC(=O)O)NC(=O)[C@@H]1CCCN1C(=O)[C@@H](N)CC(C)C)C(=O)N[C@H](C(=O)N[C@@H](C)C(=O)N[C@@H](Cc1ccc(O)cc1)C(=O)O)[C@@H](C)O
protein: HLA class I histocompatibility antigen(HLA-B*3501), PDB entry 1zhk
  Kd: 35.2 µM (active)
protein: HLA class I histocompatibility antigen(HLA-B*3508), PDB entry 1zhl
  Kd: 9.9 µM (active)

## CC[C@H](C)[C@H](NC(=O)[C@H](C)NC(=O)[C@@H]1CCCN1C(=O)[C@@H](NC(=O)[C@@H](N)CC(=O)O)[C@@H](C)CC)C(=O)N[C@@H](Cc1ccc(O)cc1)C(=O)N[C@@H](CCCNC(N)N)C(=O)N[C@@H](Cc1ccc(O)cc1)C(=O)NCC(=O)N[C@@H](CC(C)C)C(=O)N[C@@H](CCC(=O)O)C(=O)NCC(=O)N[C@@H](CC(C)C)C(=O)N[C@@H](CC(C)C)C(=O)O (H-DIPAIY[Orn(CH(NH2)2)]YGLEGLL-OH)
protein: CELL DIVISION PROTEIN FTSA, PUTATIVE, PDB entry 4a2a
  Kd: 45 µM (active)

## CC(C)C[C@H](NC(=O)[C@@H](NC(=O)[C@H](C)NC(=O)[C@H](Cc1ccc(O)cc1)NC(=O)[C@H](C)NC(=O)[C@@H]1CCCN1C(=O)[C@@H]1CCCN1C(=O)[C@@H]1CCCN1C(=O)[C@H](C)NC(=O)[C@@H](N)[C@@H](C)O)[C@@H](C)O)C(=O)NCC(=O)O (H-TAPPPAYATLG-OH)
protein: E3 ubiquitin-protein ligase NEDD4, PDB entry 2m3o
  Kd: 5 µM (active)
